# From PubChem BioAssay (Tox21)
# Values without a mark were called inactive. The source made the active and inactive calls. Calls come from the whole dose curve.
# Assay: G protein-coupled receptor (GPCR) small molecule agonists, calcium flux assay: HEK293 wild type cell line counter screen (AID 1920065)
# Conditions: HEK293 WT calcium flux, fluorescence, agonist mode; series mostly up to 57.6 µM; activation: at the top concentration
# From the text: U.S. Tox21 Program National Center for Advancing Translational Sciences [NCATS] Division of Preclinical Innovation [DPI] U.S. Environmental Protection Agency [EPA] National Institutes of Environmental Health Sciences [NIEHS] National Toxicology Program [NTP] U.S. Food and Drug Administration [FDA] Assay overview: The increased intracellular calcium release that occurred upon G protein-coupled receptor (GPCR) activation led to the frequent use of calcium flux assays to detect GPCR activation. For the purpose of studying and screening compounds that may activate GPCR, receptor-overexpressing models were typically generated using Hek293 wild-type (WT) cells. In order to eliminate the compounds that may have induced calcium release for non-specific activation, a counter-assay utilizing calcium flux on Hek293 WT cells was performed. The data were formulated in order to serve as a control for any calcium flux detection utilizing Hek293 cells with either GPCR overexpression or gene modification. The procurement of Hek293 WT cells from ATCC. Fluorescence intensity can be utilized to determine the activation of the compound in a calcium flux assay. As a counter control, this cell line was utilized to screen the Tox21 10K compound library.
# Assay Protocol Summary: Hek293 cells were dispensed at 1500cells/4uL/well in 1536-well black wall/clear bottom plates using a multidrop dispenser. After the assay plates were incubated at a 37 C/5% CO2 incubator for 18 hours, 4 uL of Calcium Dye Solution was added to each well. The plates were incubated at 37 C for 1 hour. For agonist mode, 23 nL of compounds dissolved in DMSO, positive control (ATP) or DMSO only was transferred to the assay plate by a pin tool station. The fluorescence intensity in the plates was measured using FDSS 7000EX kinetic plate reader with a filter set of Ex/Em=480/540 for 3 min at 1 sec intervals. Each test compound was measured at 15 concentrations and in triplicates.
# % is set by controls: 0 for no effect and ±100 for the full control effect; potency is the fitted concentration of half-maximal effect.
SMILES,activation,Potency
S=c1nccc[nH]1,0.173%,
CCCC/C=C/C=C\C=O,0.0108%,
CC(=O)OCC(C)OC(C)=O (stereo not given),0.149%,
Oc1c(I)cc(Cl)c2cccnc12,,inactive
CNCC(O)c1ccc(O)c(O)c1 (stereo not given),-0.356% [at 26.5 µM],
CCCCCCCCCCCCCCCC(=O)OCC,-1.46%,
CC(C)CCOC(=O)c1ccc(N(C)C)cc1,-0.244% [at 26.5 µM],
CCCNCCC,0.608%,
CC(C)N1C(=O)c2ccccc2C1=O,0.0168%,
CCOC(=O)c1ccccc1OC,2.65%,
CCN(CC)CCOC(=O)C1(C2CCCCC2)CCCCC1,1.01% [at 26.5 µM],
Cc1ccc(Cl)c(N)c1Cl,-0.87%,
NC(=O)c1ccccc1C(N)=O,-0.457%,
CC(Oc1c(Cl)cccc1Cl)C1=NCCN1 (stereo not given),1.49% [at 26.5 µM],
COCCOc1cc2cc(C(=O)NC3CCN(C(C)C)CC3)n(CC(=O)Nc3ccc(Cl)cn3)c2cn1,-0.142%,
CN[C@@H]1[C@@H](O)[C@@H](O[C@@H]2[C@H](O)[C@H](O[C@H]3OC(CN)=CC[C@H]3N)[C@@H](N)C[C@H]2N)OCC1(C)O (stereo not given in full),-0.219% [at 26.5 µM],
CC(C)C1=CC2=CC[C@@H]3[C@](C)(CCC[C@@]3(C)C(=O)O)[C@H]2CC1,0.004%,
CCCCCCNC(=O)n1cc(F)c(=O)[nH]c1=O,-0.101% [at 26.5 µM],
C[C@@H](O)[C@H]1C(=O)N2C(C(=O)O)=C(S[C@@H]3CN[C@H](CNS(N)(=O)=O)C3)[C@H](C)[C@H]12,-0.702% [at 26.5 µM],
N=C(N)S(=O)O,0.282%,

SMILES,activation,Potency
C=CCN(CC=C)CC=C,-0.151%,
CC(C)c1ccccc1C(C)C,0.248%,
Clc1ccccc1CN1CCc2sccc2C1,-1.05% [at 26.5 µM],
Cc1cc(CCN2CCN(c3nsc4ccccc34)CC2)cc2c1NC(=O)CC2(C)C,-1.78%,
CC(=O)Nc1cccc(N)c1,1.72%,
O=C(O)COc1ccc2ccccc2c1,-0.428%,
CCC(CN)=C(c1ccccc1)c1ccccc1,-0.175% [at 26.5 µM],
C=C(C)C(=O)OCC(O)COc1ccc(C(C)(C)c2ccc(OCC(O)COC(=O)C(=C)C)cc2)cc1 (stereo not given),3.98%,
Cn1c(=O)c2c(ncn2CCO)n(C)c1=O,0.591% [at 26.5 µM],
CCCNCC(O)COc1ccccc1C(=O)CCc1ccccc1 (stereo not given),0.0549% [at 26.5 µM],
CCCCCCCC/C=C\CCCCCCCC(=O)NCc1ccc(O)c(OC)c1,-0.173% [at 26.5 µM],
CCN(CC)CC1CCCCN1CC(=O)N1c2ccccc2C(=O)Nc2cccnc21 (stereo not given),0.499% [at 26.5 µM],
Clc1ccc(Cn2c(CN3CCCC3)nc3ccccc32)cc1,-0.16% [at 26.5 µM],
Sc1nc(S)nc(S)n1,-0.545% [at 26.5 µM],
CCOc1ccc(OCC)c(Cl)c1,0.604%,
CC(CCO)CCCC(C)(C)O (stereo not given),-0.514%,
C[C@@H]1C[C@H]2[C@@H]3C[C@H](F)C4=CC(=O)C(Cl)=C[C@]4(C)[C@@]3(F)[C@@H](O)C[C@]2(C)[C@@]1(O)C(=O)CO,1% [at 26.5 µM],
CC(C)(C)c1cc(O)c(C(C)(C)C)cc1O,,34.7 µM (active)
CN(C)c1ccc(SC#N)cc1,-0.835%,
COc1cc2c(cc1OC)-c1cc(=Nc3c(C)cc(C)cc3C)n(C)c(=O)n1CC2,-1.25% [at 26.5 µM],
